Experimental data as given in PubChem BioAssay AID1533 (PCMD, 2009).
In all, about 160,000 compounds went through this assay and about 45 (0.03%) were called active. Rule as the data show it: active = inhibition mostly above about 34% (no sharp cut-off); inconclusive = no clear call, values can overlap the other calls; inactive = mostly below about 22%. This excerpt belongs to a sample that is enriched for actives.

Target: dTDP-4-dehydrorhamnose reductase (Mycobacterium tuberculosis (strain ATCC 25618 / H37Rv)) + dTDP-4-dehydrorhamnose 3,5-epimerase (Mycobacterium tuberculosis (strain ATCC 25618 / H37Rv)) (UniProt P9WH09+P9WH11)
Test: M. tuberculosis RmlC/RmlD coupled enzyme inhibitors, primary screen, biochemical, compound mixtures, 384-well, from 1536-well plates (AID 1533)
Conditions: RmlC+RmlD coupled enzyme assay, percent inhibition, primary screen in compound mixtures, stronger effect = higher value
[1] = measured here: mean retest inhibition, at 5.5 µM

dTDP-4-dehydrorhamnose reductase (Mycobacterium tuberculosis (strain ATCC 25618 / H37Rv)) + dTDP-4-dehydrorhamnose 3,5-epimerase (Mycobacterium tuberculosis (strain ATCC 25618 / H37Rv)), sequence (P9WH09 whole entry, looked up): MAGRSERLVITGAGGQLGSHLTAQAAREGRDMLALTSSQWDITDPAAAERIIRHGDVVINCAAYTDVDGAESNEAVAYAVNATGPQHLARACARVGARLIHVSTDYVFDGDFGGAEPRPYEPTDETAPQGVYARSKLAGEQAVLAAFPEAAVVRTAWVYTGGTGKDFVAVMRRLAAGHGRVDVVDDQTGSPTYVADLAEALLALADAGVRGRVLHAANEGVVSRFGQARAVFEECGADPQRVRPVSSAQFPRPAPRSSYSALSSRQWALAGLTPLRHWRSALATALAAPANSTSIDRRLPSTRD
dTDP-4-dehydrorhamnose reductase (Mycobacterium tuberculosis (strain ATCC 25618 / H37Rv)) + dTDP-4-dehydrorhamnose 3,5-epimerase (Mycobacterium tuberculosis (strain ATCC 25618 / H37Rv)), sequence (P9WH11 whole entry, looked up): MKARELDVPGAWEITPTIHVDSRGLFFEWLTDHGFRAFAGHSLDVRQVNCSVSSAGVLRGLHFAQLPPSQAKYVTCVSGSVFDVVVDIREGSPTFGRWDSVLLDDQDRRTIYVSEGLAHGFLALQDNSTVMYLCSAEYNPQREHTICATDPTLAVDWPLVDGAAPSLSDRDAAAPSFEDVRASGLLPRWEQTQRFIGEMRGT

Cc1nc2cccnc2nc1C
inhibition (at 3.6 µM): -6.92% (inactive)

COC(=O)c1sc(SC)c(S(=O)(=O)C(C)C)c1N/N=C(\C#N)S(=O)(=O)c1ccccn1
inhibition (at 3.6 µM): 26.5% (inactive)

CC(C)OCCCNC(=O)c1ccc(C2SCC(=O)N2Cc2ccco2)cc1 (stereo unspecified)
inhibition (at 3.6 µM): 1.23% (inactive)

N#CC1=C(N)Oc2c(ccc3cccnc23)C1c1ccncc1 (stereo unspecified)
inhibition (at 3.6 µM): 4.04% (inactive)

CCC(C)NC(=O)C1c2ccccc2Oc2ccccc21 (stereo unspecified)
inhibition (at 3.6 µM): 10.6% (inactive)

CC(C)=C(NC(=O)c1ccccc1)C(=O)N/N=C(\C)c1ccccc1O
inhibition (at 3.6 µM): 51.8% (active) | inhibition [1]: 31.3%

CCN1C(=O)/C(=c2\s/c(=C3\Sc4ccccc4N3C)c(=O)n2C)N(C)C1=S
inhibition (at 3.6 µM): -7.72% (inactive)

CC(C)c1c(O)nc(SCCOc2ccc(Cl)cc2)[nH]c1=O
inhibition (at 3.6 µM): 7.19% (inactive)

O=C1C2C3C=CC(C3)C2C(=O)N1c1ccc(S(=O)(=O)Nc2nccs2)cc1 (stereo unspecified)
inhibition (at 3.6 µM): -2.55% (inactive)

O=C(CCS(=O)(=O)c1ccccc1Cl)Nc1ccc(S(=O)(=O)Nc2ncccn2)cc1
inhibition (at 3.6 µM): 10% (inactive)

COC(=O)c1ccccc1N=Nc1c(C)[nH][nH]c1=O
inhibition (at 3.6 µM): -10.6% (inactive)

C=CCNC(=S)N1CCc2[nH]c3ccccc3c2C1
inhibition (at 3.6 µM): -7.26% (inactive)

O=[N+]([O-])/C=C1\CCCCCN1
inhibition (at 3.6 µM): -6.23% (inactive)

O=C1/C(=C/c2cccs2)SC(=S)N1C1CCS(=O)(=O)C1 (stereo unspecified)
inhibition (at 3.6 µM): 1.03% (inactive)

Cc1cc(Nc2ccc(N3CCOCC3)cc2)c2cccc(C)c2n1
inhibition (at 3.6 µM): 35.8% (inactive) | inhibition [1]: -6.33%

CCOC(=O)CNc1nc(Cl)nc(Nc2ccccc2)n1
inhibition (at 3.6 µM): 0.72% (inactive)

CN1CCN(CCNC(=O)Nc2ccc([N+](=O)[O-])cc2)CC1
inhibition (at 3.6 µM): 5.16% (inactive)

COCCSc1nnc(NC(=O)c2cc(OC)c(OC)cc2[N+](=O)[O-])s1
inhibition (at 3.6 µM): 15.5% (inactive)

Cn1nc(C(F)(F)F)c(-c2ccc(F)cc2)c1NC(=O)CSCC(=O)O
inhibition (at 3.6 µM): 10% (inactive)

CC1=NN(c2ccccc2)C(=O)C1C(=O)c1ccc([N+](=O)[O-])cc1 (stereo unspecified)
inhibition (at 3.6 µM): 4.71% (inactive)

Cc1ccc(/C=C/C(=O)O)cc1S(=O)(=O)N1CCC(Cc2ccccc2)CC1
inhibition (at 3.6 µM): -14% (inactive)

CN(CCC1CCOCC1)Cc1cn[nH]c1-c1ccc(-c2ccccc2)cc1
inhibition (at 3.6 µM): 9.21% (inactive)

CC(=O)NC(=S)Nc1ccc(NC(=O)c2cccnc2)cc1
inhibition (at 3.6 µM): 2.81% (inactive)

Cn1nc(C(C)(C)C)c([N+](=O)[O-])c1C(N)=O
inhibition (at 3.6 µM): 11.8% (inactive)

COC(=O)c1ccc(COc2ccc(/C=N/NC(=O)C(=O)Nc3ccc(OC)cc3)cc2OC)o1
inhibition (at 3.6 µM): -13.4% (inactive)

CCCCCN(C(=O)NC(=O)Nc1cccc(C)c1C)S(C)(=O)=O
inhibition (at 3.6 µM): -12.7% (inactive)

O=C(NCc1cccnc1)C(=O)Nc1nc(-c2ccccc2)cs1
inhibition (at 3.6 µM): -5.87% (inactive)

CCOc1ccc(NC(=S)N2CCCCCC2)cc1
inhibition (at 3.6 µM): -16.4% (inactive)

C/C(=C\c1ccco1)CN1CCC(N2CCC(C(=O)N3CCOCC3)CC2)CC1
inhibition (at 3.6 µM): 3.12% (inactive)

O=C1[C@@H]2C(c3cccnc3)=NO[C@@H]2C(=O)N1c1ccc(Cl)cc1Cl
inhibition (at 3.6 µM): 13.9% (inactive)

CC(=O)Nc1ccc(CC#N)cc1
inhibition (at 3.6 µM): -7.92% (inactive)

Cc1c(C)c(C)c2[nH]c(=S)[nH]c2c1C
inhibition (at 3.6 µM): 4.61% (inactive)

O=C(Nc1ccccc1)Nc1ccc(C(F)(F)F)cn1
inhibition (at 3.6 µM): -12.1% (inactive)

O=S(=O)(NC(=S)Nc1ccccc1)c1ccc(F)cc1
inhibition (at 3.6 µM): -3.25% (inactive)

NC(=O)c1ccc(NC(=O)COC(=O)c2ccc([N+](=O)[O-])cc2)cc1
inhibition (at 3.6 µM): 11.7% (inactive)

Cc1ccc(NC(=O)/C(=C\c2ccccc2)NC(=O)c2ccco2)cc1
inhibition (at 3.6 µM): 44% (inactive) | inhibition [1]: 3.08%

Cc1ccc(CSc2nc3[nH]ncc3c(=O)[nH]2)cc1
inhibition (at 3.6 µM): 65.1% (inactive) | inhibition [1]: 4.96%

Cc1ccc(OCC(=O)Nc2nnc(-c3ccco3)s2)cc1
inhibition (at 3.6 µM): -5.61% (inactive)

CCOC(=O)C1(Cc2cccc(OC)c2)CCN(C(C)CC(C)(C)O)CC1 (stereo unspecified)
inhibition (at 3.6 µM): 7.5% (inactive)

O=c1ccnc(Nc2ccc(Cl)cc2)[nH]1
inhibition (at 3.6 µM): 6.37% (inactive)

COc1ccc(Nc2cc(=O)n(-c3ccccc3)c3c2c(=O)n(C)c(=O)n3C)cc1
inhibition (at 3.6 µM): 13.6% (inactive)

COc1ccc(C)cc1NC(=O)c1ccc(-c2ccc(C(C)=O)cc2)o1
inhibition (at 3.6 µM): 6.7% (inactive)

CC1Cc2ccccc2N1C1=CC(=O)CC(C)(C)C1 (stereo unspecified)
inhibition (at 3.6 µM): 10.6% (inactive)

O=C(O)CCc1nc2cc(Cl)ccc2n(Cc2ccccc2)c1=O
inhibition (at 3.6 µM): -4.14% (inactive)

Clc1ccc2nc(-c3ccccc3)nc(C(Cl)Cl)c2c1
inhibition (at 3.6 µM): 0.32% (inactive)

Cc1cccn2c(CNCC(C)Oc3cccnc3)c(C(=O)N3CCOCC3)nc12 (stereo unspecified)
inhibition (at 3.6 µM): 7.78% (inactive)

Cc1c(Cc2ccccc2)c(=O)oc2cc(OCC(N)=O)ccc12
inhibition (at 3.6 µM): -14.1% (inactive)

O=C(NCc1ccc(F)cc1)C1CCC(CNc2c(N3CCOCC3)c(=O)c2=O)CC1 (stereo unspecified)
inhibition (at 3.6 µM): 43.3% (inactive) | inhibition [1]: -8.27%

CCC1=NN2C(=N)/C(=C/c3cc(C)n(-c4ccccc4)c3C)C(=O)N=C2S1
inhibition (at 3.6 µM): -9.8% (inactive)

COc1ccc(CCN2C(=O)N(c3ccc(OC)cc3)C(=O)C2CC(=O)Nc2ccc(OC)cc2)cc1 (stereo unspecified)
inhibition (at 3.6 µM): -9.07% (inactive)

O=C(Nc1ccccc1F)c1ccc(Cn2cc(Br)cn2)cc1
inhibition (at 3.6 µM): -3.16% (inactive)

O=C1/C(=C/c2coc3ccc(O)cc3c2=O)SC(=S)N1c1ccccc1
inhibition (at 3.6 µM): -8.54% (inactive)

CCN(CC)S(=O)(=O)c1ccc(NC(=O)c2cccnc2Cl)c(NC(=O)c2cccnc2Cl)c1
inhibition (at 3.6 µM): 9.89% (inactive)

Cc1ccccc1C(=O)Nc1ccc(N2CCCCCC2)cc1
inhibition (at 3.6 µM): -4.06% (inactive)

O=C(O)CCCCCCCCCC[n+]1ccccc1
inhibition (at 3.6 µM): 9.14% (inactive)

CN1CCc2nc(SC(C(=O)O)c3ccccc3)c(C#N)c(-c3cccs3)c2C1 (stereo unspecified)
inhibition (at 3.6 µM): -14.8% (inactive)

O=C(O)C(NS(=O)(=O)c1cccc2nsnc12)c1ccccc1 (stereo unspecified)
inhibition (at 3.6 µM): -10.9% (inactive)

CCn1c(SCC(=O)Nc2sc(C)c(C)c2C#N)nnc1C1CC1
inhibition (at 3.6 µM): -13.3% (inactive)

CC1C(=O)NC(=O)C1c1ccccc1 (stereo unspecified)
inhibition (at 3.6 µM): 11.3% (inactive)

CCOc1ccc(CCN2C(=O)c3cccnc3C2=O)cc1OCC
inhibition (at 3.6 µM): 3.14% (inactive)

COc1ccc(/C=N/NS(=O)(=O)c2ccc(NC(C)=O)cc2)cc1
inhibition (at 3.6 µM): 10.1% (inactive)

OC(c1ccccc1)C(CN1CCOCC1)c1ccccc1 (stereo unspecified)
inhibition (at 3.6 µM): 7.15% (inactive)

CNC(=O)C(NC(=O)c1ccccc1)=C(C)C
inhibition (at 3.6 µM): 3.15% (inactive)

CCOC(=O)COc1nc(C)cc(C(F)(F)F)c1C#N
inhibition (at 3.6 µM): 2.06% (inactive)

Fc1cccc2ncnc(OCc3ccccc3)c12
inhibition (at 3.6 µM): 3.36% (inactive)

O=[N+]([O-])c1ccc(N=Cc2c(O)ccc3ccccc23)cc1
inhibition (at 3.6 µM): -17.6% (inactive)

O=[N+]([O-])/C(N=Nc1ccccc1)=N\Nc1ccccc1
inhibition (at 3.6 µM): -9.57% (inactive)

O=C(C[n+]1ccc2c(c1)nnn2-c1ccccc1)c1ccc(Cl)cc1
inhibition (at 3.6 µM): -3.04% (inactive)

c1csc(-c2nnc(COc3ncnc4sccc34)o2)c1
inhibition (at 3.6 µM): -7.72% (inactive)

C/C(=N\NC(=O)c1nc(C)cc(C)n1)c1ccccc1
inhibition (at 3.6 µM): -2.86% (inactive)

Oc1cccc2ccc(/C=C/c3ccc(Br)s3)nc12
inhibition (at 3.6 µM): -11.7% (inactive)

COc1ccc(CNC(=O)C(Cc2ccccc2)n2cccc2)cc1 (stereo unspecified)
inhibition (at 3.6 µM): 6.07% (inactive)

CCN(CC)c1ccc(NC(=O)C2CCC(CNc3c(N4CCCC4)c(=O)c3=O)CC2)c(C)c1 (stereo unspecified)
inhibition (at 3.6 µM): 6.36% (inactive)

Cc1cc(C)c(NC(=O)CN2C(=O)NC(Cc3ccccc3)C2=O)c(C)c1 (stereo unspecified)
inhibition (at 3.6 µM): 43.2% (inactive) | inhibition [1]: 7.39%

COc1ccc(OCC(O)CNCCNc2nccc(C(F)(F)F)n2)cc1 (stereo unspecified)
inhibition (at 3.6 µM): 42.7% (inactive) | inhibition [1]: 10.5%

Cn1nccc1NC(=O)Nc1ccc(OC(F)(F)F)cc1
inhibition (at 3.6 µM): -2.41% (inactive)

COc1cccc(C(=O)n2ccc(-c3cccs3)n2)c1
inhibition (at 3.6 µM): 2.94% (inactive)

CN(C)CCOc1cccc(Br)c1
inhibition (at 3.6 µM): 11.8% (inactive)

Cc1nc2ccccn2c1C(=O)NN=C1CCN(C)CC1
inhibition (at 3.6 µM): -1.88% (inactive)

O=C(Nc1nc2ccc([N+](=O)[O-])cc2s1)c1ccncc1
inhibition (at 3.6 µM): 8.08% (inactive)

COc1c(N2CCN(C(=S)Nc3ccccc3F)C(C)C2)c(F)cc2c(=O)c(C(=O)O)cn(C3CC3)c12 (stereo unspecified)
inhibition (at 3.6 µM): 9.08% (inactive)

C/C(CCc1ccccc1)=N\NC(=O)c1ccc(CN2CCOCC2)cc1
inhibition (at 3.6 µM): 6.96% (inactive)

Cc1ccc(SCc2c(C(=O)N/N=C/C3CC=CCC3)nnn2-c2nonc2N)cc1 (stereo unspecified)
inhibition (at 3.6 µM): 9.89% (inactive)

CN(c1ccc(OCC(=O)NC2=NCCS2)cc1)S(=O)(=O)c1ccc(F)cc1
inhibition (at 3.6 µM): 9.17% (inactive)

CCn1c(CSCc2c(Cl)cccc2Cl)n[nH]c1=S
inhibition (at 3.6 µM): -0.03% (inactive)

CCCCc1nnc(NC(=O)CSc2nc(N)cc(=O)[nH]2)s1
inhibition (at 3.6 µM): -1.44% (inactive)

COc1ccccc1P(=O)(c1ccccc1)c1ccccc1NC(C)=O (stereo unspecified)
inhibition (at 3.6 µM): 40.9% (inactive) | inhibition [1]: -18.2%

C=CCN(CC=C)C(=O)COC(=O)c1n[nH]c2ccccc12
inhibition (at 3.6 µM): 5.16% (inactive)

Cc1c(NC(=O)CN2C(=O)C(=O)N(Cc3ccccc3)C2=O)c(=O)n(-c2ccccc2)n1C
inhibition (at 3.6 µM): 7.63% (inactive)

O=c1[nH]nc(SCCS(=O)(=O)c2ccc(F)cc2)n1-c1ccccc1C(F)(F)F
inhibition (at 3.6 µM): -9.62% (inactive)

Cc1ccc(S(=O)(=O)N(C)CC(=O)OCC(=O)Nc2ccccc2)cc1
inhibition (at 3.6 µM): 13.5% (inactive)

CC(=O)NC(CC(=O)Nc1nccs1)c1ccccc1 (stereo unspecified)
inhibition (at 3.6 µM): 3.67% (inactive)

C/C(=N/NC(=O)CC(=O)N/N=C(\C)c1ccc([N+](=O)[O-])cc1)c1ccc([N+](=O)[O-])cc1
inhibition (at 3.6 µM): 11.2% (inactive)

CCOC(=O)C(CC)/C(C)=N\NC(=O)c1cccc(C)c1 (stereo unspecified)
inhibition (at 3.6 µM): 9.71% (inactive)

O=C1C2C3C=CC(C3)C2C(=O)N1c1ccc(-c2nc3ccccc3c(=O)o2)cc1 (stereo unspecified)
inhibition (at 3.6 µM): 1.56% (inactive)

COc1ccc([N+](=O)[O-])cc1N(CC(O)CN(CC(C)C)CC(C)C)S(=O)(=O)c1ccc(C)cc1 (stereo unspecified)
inhibition (at 3.6 µM): 2.56% (inactive)

CCOC(=O)CNC(=O)CSc1ccc2nnc(-c3cccnc3)n2n1
inhibition (at 3.6 µM): -13.1% (inactive)

Cc1ccc(NC(=O)c2ccc(S(=O)(=O)NCC3CCCO3)cc2)cc1C (stereo unspecified)
inhibition (at 3.6 µM): 0.36% (inactive)
